Drawing on PubChem BioAssay AID624331 (National Center for Advancing Translational Sciences (NCATS), 2012), this text covers Potency for 17 compounds.

Inconclusive results are not listed. Entries that show only a call come without a potency. Activity calls are given as the source filed them. Calls come from the whole dose curve; as a rule, active = well fitted activation curve with a large enough effect; inconclusive = small, poorly fitted or top-dose-only effect; inactive = no such curve, though single readings can be large or run the other way.

The assay can be described thus: qHTS assay for re-activators of p53 using a Luc reporter: Hit Validation with no p53 Expressed. Summed up: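 Counter-screen of primary hits in a cell line not transfected with p53, in Opti-MEM with 10% FBS; compounds at several concentrations (10 mM stock, 1:5; top 46.1 µM in well), 24 h at 37 deg C, 5% CO2. Luminescence read after 10 min with Amplite reagent.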

In the case of `O=C(O)/C=C/c1nc(-c2ccccc2)n2ccccc12`, the Potency result was “inactive”.

Take `CCCCOC(=O)c1ccc(NC(=O)CSc2nncn2C)cc1`: the Potency entry was “inactive”.

`Cc1ccc(C(=O)NC2CC2)cc1S(=O)(=O)N1CCOCC1`: the Potency entry is “inactive”.

Turning to `Cn1c(-c2ncc(F)cc2F)cc2onc(-c3c(F)cccc3Cl)c2c1=O`, the Potency result is “inactive”.

Regarding `Clc1ccc(OCc2nc(-c3ccncc3)no2)c(Cl)c1`, the Potency entry is “inactive”.

`CCOC(=O)c1sc(NC(=S)NC(=O)c2ccco2)nc1C`: the Potency result was “inactive”.

With `Cc1cccc2nc(CSC(=N)N)c(Br)n12`, the Potency result is “inactive”.

As for `Cc1cc(/C=C2/C(=O)NN(c3ccccc3)C2=O)c(C)n1-c1cccc(O)c1`, the Potency result was “inactive”.

Regarding `Cc1cccc(-n2c(C)cc(/C=N\NC(=O)c3cccs3)c2C)c1`, the Potency entry was “inactive”.

As to `Cc1cc(-n2c(C)cc(C(=O)COc3cc(F)ccc3[N+](=O)[O-])c2C)no1`, the Potency result was “inactive”.

Consider `CC(C)c1ccc(OCC(=O)NC(C)c2ccccc2)cc1` (configuration not stated), for which the Potency entry was “inactive”.

`Cc1ccc(NC(=O)/C=C/c2ccc([N+](=O)[O-])s2)c(C)c1`: the Potency entry was “inactive”.

Regarding `CCCCCCC1CC(/C(C)=N\NC(N)=O)OC1=O` (configuration not stated), the Potency result is “inactive”.

Take `COc1ccc(-n2cnc3c(cnn3CCC#N)c2=N)cc1`: the Potency entry is “inactive”.

Take `O=C(/C=C/c1ccco1)NC(=S)Nc1cc(-c2nc3ccccc3s2)ccc1Cl`: the Potency result was “inactive”.

As to `CCc1ccc(-n2cc(-c3ccc([N+](=O)[O-])cc3)[nH]c2=S)cc1`, the Potency result was “inactive”.

Regarding `COc1ccc(CNc2nc(-c3ccccc3)nn2C(=O)c2ccc([N+](=O)[O-])cc2)cc1`, the Potency result is “inactive”.
